Experimental data from the supplement of paper PMC13380429.

Tested on: Vero E6 infected with SARS-CoV-2
Assay: inhibition of SARS-CoV-2 cytopathic effect; higher = more antiviral protection, active = above 15
Conditions: 48 h

Measured: inhibition of SARS-CoV-2 cytopathic effect

O=C(COP(=O)(O)O)[C@@H](O)[C@H](O)[C@H](O)COP(=O)(O)O [fosfructose]
inactive: 1 nM -6.09% | 8.33 nM -3.73% | 100 nM -0.5% | 833.33 nM 1.38% | 10000 nM -1.68%

COc1ccc(-c2cnc3c(-c4cccc5ncccc45)cnn3c2)cc1
inactive: 1 nM -0.88% | 8.33 nM -0.75% | 100 nM 0.925% | 833.33 nM -0.45% | 10000 nM 0.53%

C[C@@]1(C(=O)O)NCCc2cc(O)c(O)cc21 [salsolinol-1-carboxylic-acid]
inactive: 1 nM 0.05% | 8.33 nM -1.48% | 100 nM -1.16% | 833.33 nM 2.45% | 10000 nM 1.69%

CCN1C[C@]2(COC(=O)c3ccccc3N3C(=O)C[C@H](C)C3=O)CC[C@H](OC)[C@@]34[C@@H]5C[C@H]6[C@H](OC)[C@@H]5[C@](O)(C[C@@H]6OC)[C@](O)([C@@H](OC)[C@H]23)[C@@H]14 [methyllycaconitine]
inactive: 1 nM -1.85% | 8.33 nM -0.91% | 100 nM 0.85% | 833.33 nM 0.06% | 10000 nM -1.4%

OC[C@H]1OC(O)[C@H](O)[C@@H](O)[C@@H]1O (stereo not given in full) [dextrose]
inactive: 1 nM 0.5% | 8.33 nM -0.54% | 100 nM 0.12% | 833.33 nM -9.41% | 10000 nM -1.07%

O=C(N/N=C/c1ccc([N+](=O)[O-])o1)c1cc([N+](=O)[O-])cc([N+](=O)[O-])c1O [nifursol]
inactive: 1 nM 0.19% | 8.33 nM 3.21% | 100 nM 2.56% | 833.33 nM 2.62% | 10000 nM 2.82%

O=C(O)P(=O)(O)O [foscarnet]
inactive: 1 nM 3.44% | 8.33 nM 3.89% | 100 nM 2.56% | 833.33 nM 0.33% | 10000 nM 0.71%

CC(=O)[C@]1(N)Cc2c(O)c3c(c(O)c2[C@@H](O[C@H]2C[C@H](O)[C@H](O)CO2)C1)C(=O)c1ccccc1C3=O [amrubicin]
inactive: 1 nM 2.67% | 8.33 nM -2.31% | 100 nM -3.18% | 833.33 nM -3.9% | 10000 nM -0.58%

CC1=CC(=C(c2ccc(N)cc2)c2ccc(N)cc2)C=CC1=N [basic-fuchsin]
inactive: 1 nM 0.76% | 8.33 nM 0.35% | 100 nM 1.45% | 833.33 nM -0.79% | 10000 nM -17.1%

CN(C)C/C=C/C(=O)Nc1ccc(C(=O)Nc2cccc(Nc3ncc(Cl)c(-c4c[nH]c5ccccc45)n3)c2)cc1
inactive: 1 nM -0.79% | 8.33 nM -1.41% | 100 nM -1.48% | 833.33 nM -2.92% | 10000 nM -8.5%

CCN(CC)Cc1ccc(C(=O)N(CCc2ccccc2OC)[C@@H]2CCNC2)cc1
inactive: 1 nM -1.07% | 8.33 nM -4.2% | 100 nM -1.66% | 833.33 nM -1.07% | 10000 nM -1.55%

NNC(=O)CSc1nc2scc(-c3ccccc3)c2c(=O)n1-c1ccccc1
inactive: 1 nM -1.69% | 8.33 nM 1.94% | 100 nM -0.83% | 833.33 nM -2.58% | 10000 nM -1.58%

COc1ccc2nc3c(c(N)c2c1)CCCC3 [7-methoxytacrine]
inactive: 1 nM 0.9% | 8.33 nM 2.7% | 100 nM 0.06% | 833.33 nM 4.86% | 10000 nM 4.52%

CNCCCCOc1ccccc1Cc1ccccc1 [bifemelane]
inactive: 1 nM -0.64% | 8.33 nM 0.99% | 100 nM 1.41% | 833.33 nM -0.82% | 10000 nM -1.85%

COc1c(C)cnc(Cn2cc(C#CCC(C)(C)O)c3c(Cl)nc(N)nc32)c1C
inactive: 1 nM 2.11% | 8.33 nM 1.52% | 100 nM -1.98% | 833.33 nM 0.61% | 10000 nM -7.6%

CC(C)Cc1ccc(C(C)C(=O)O)cc1 (stereo not given) [ibuprofen]
inactive: 1 nM 1.03% | 8.33 nM -0.113% | 100 nM -0.0767% | 833.33 nM 1.1% | 10000 nM -0.35%

C/C(=N\NC(=O)[C@@H]1C(=O)NC[C@H]1c1ccccc1)c1cccc(Br)c1
inactive: 1 nM -1.05% | 8.33 nM 1.12% | 100 nM 1.69% | 833.33 nM -2.01% | 10000 nM -2.3%

CN(CCOP(=O)(O)O)C(=N)N [creatinol-phosphate]
inactive: 1 nM -1.02% | 8.33 nM 2.42% | 100 nM 0.89% | 833.33 nM -2.46% | 10000 nM -1.58%
